High-throughput results deposited in PubChem BioAssay by The Scripps Research Institute Molecular Screening Center.
Hits are enriched below; roughly 2.8% of the tested compounds scored in any of these assays.
HGIII-sPLA2 inh – Blocks human group III sPLA2 activity; QFRET BODIPY PC-A2 liposome hydrolysis, fluorescence; inhibition, % at 12.2 µM; 370,000 tested, 0.56% active;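 active = inhibition above mean plus 3 SD of compounds lying within the high and low control bounds, cut at about 19% in these data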;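 note: 0% = median of test compound wells and 100% = no enzyme DMSO wells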
Target sequence (Q9NZ20 whole entry, looked up): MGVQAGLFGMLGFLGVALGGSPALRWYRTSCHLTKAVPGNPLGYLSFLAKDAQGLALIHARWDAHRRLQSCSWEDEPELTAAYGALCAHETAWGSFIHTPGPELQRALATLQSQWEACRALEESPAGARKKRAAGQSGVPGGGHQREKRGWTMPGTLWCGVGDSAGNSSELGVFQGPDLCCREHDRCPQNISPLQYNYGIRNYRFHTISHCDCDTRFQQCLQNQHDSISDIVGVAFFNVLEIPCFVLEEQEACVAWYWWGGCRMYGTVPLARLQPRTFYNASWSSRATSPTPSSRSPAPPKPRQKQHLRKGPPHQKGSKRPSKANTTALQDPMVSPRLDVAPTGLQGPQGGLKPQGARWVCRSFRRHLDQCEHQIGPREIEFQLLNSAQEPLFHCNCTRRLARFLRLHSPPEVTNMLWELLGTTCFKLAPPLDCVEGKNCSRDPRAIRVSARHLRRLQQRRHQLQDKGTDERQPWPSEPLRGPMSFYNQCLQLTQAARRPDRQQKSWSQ
MsrA inhibitor – inhibits bovine methionine sulfoxide reductase A; inhibition, % at 15.5 µM; purified bovine MsrA, absorbance read-out; 360,000 tested, 0.75% active; in the data active = inhibition above about 4.5%;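 note: 0% = vehicle wells with enzyme and 100% = reference inhibitor wells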
bovine MsrA act – bovine methionine sulfoxide reductase A activation; purified bovine MsrA, absorbance read-out; activation, % at 10.6 µM; 360,000 tested, 0.3% active; in the data active = activation above about 7.5%;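 note: 0% = vehicle and 100% = reference activator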
rCAG binder – molecules binding r(CAG) RNA repeats | 370,000 tested, 1.3% active | inhibition, % at 3 µM | r(CAG) RNA repeat, TO-PRO-1 dye displacement fluorescence | AID 651821;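 active = inhibition above the plate cutoff, the mean of all test compounds on that plate plus 3 SD, cut at about 35% in these data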;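 note: 0% = DMSO alone and 100% = 100 µM mitoxantrone as full dye displacement; higher means more dye released from RNA so lower well fluorescence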
rCAG bind conf – r(CAG) RNA repeat binding, confirmation. TO-PRO-1 dye displacement fluorescence. 4,300 tested, 70% active. shares compounds with rCAG binder. inhibition, % at 3 µM;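 active = inhibition above a per-plate cutoff, the mean inhibition of sample wells plus 3 SD, cut at about 35% in these data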;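 note: loss of TO-PRO-1 fluorescence as compound displaces dye from 1x1 AA loop RNA; 0% = DMSO only wells and 100% = 100 µM mitoxantrone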
DNA CAG counter – disrupts DNA CAG TO-PRO-1 complex, flagging rCAG hits | d(CAG) DNA oligo TO-PRO-1 dye displacement, fluorescence | 4,300 tested, 94% active | shares compounds with rCAG binder | inhibition, % at 3 µM;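 active = inhibition above its plate's cutoff, the mean test-well inhibition plus 3 SD, cut at about 4.8% in these data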;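 note: 0% = DNA dye mix with DMSO and 100% = 100 µM mitoxantrone; hits displace the dye from DNA and so lower well fluorescence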
An asterisk follows results filed as active.

Results for COc1ccc(NC(=O)Nc2nc(C(N)C3CCCCC3)cs2)cc1 (stereo not drawn) ?
HGIII-sPLA2 inh: 6; MsrA inhibitor: 0; bovine MsrA act: 1; rCAG binder: 40*; rCAG bind conf: 25; DNA CAG counter: 4.6*

How did O=C(O)C1CCCN(S(=O)(=O)c2ccc(Br)s2)C1 (stereo not drawn) do in these assays?
HGIII-sPLA2 inh: 0; MsrA inhibitor: 0; bovine MsrA act: 3; rCAG binder: 2

How did CC(=O)c1c(C)[nH]c(C(=O)OCC(=O)N(CC(C)C)C2CCS(=O)(=O)C2)c1C (stereo not drawn) do in these assays?
HGIII-sPLA2 inh: 3; MsrA inhibitor: -1; bovine MsrA act: -2; rCAG binder: -5

How did CCCCOc1ccc(C(=O)Nc2ccc(S(=O)(=O)Nc3cc(C)on3)cc2)cc1OC do in these assays?
HGIII-sPLA2 inh: 0; MsrA inhibitor: 1; bovine MsrA act: -5; rCAG binder: 7

What do the screens show for `COc1ccc(CCNC(=O)CN2CCN(S(=O)(=O)c3ccc(Cl)cc3)CC2)cc1OC`?
HGIII-sPLA2 inh: -2; MsrA inhibitor: -1; bovine MsrA act: -2; rCAG binder: -7

Results for CCc1nnc(NS(=O)(=O)c2ccc(NC(=O)c3ccc(C#N)cc3)cc2)s1 ?
HGIII-sPLA2 inh: -44; MsrA inhibitor: -1; bovine MsrA act: -3; rCAG binder: 36*; rCAG bind conf: 21; DNA CAG counter: 4

How did Cc1cccc(C)c1NC(=O)N1CCC(n2cnc3ccccc32)CC1 do in these assays?
HGIII-sPLA2 inh: 3; MsrA inhibitor: -1; bovine MsrA act: -3; rCAG binder: -3

How did NC(COCc1ccccc1)c1csc(NC(=O)Nc2cccc(Cl)c2)n1 (stereo not drawn) do in these assays?
HGIII-sPLA2 inh: 7; MsrA inhibitor: -1; bovine MsrA act: 0; rCAG binder: 48*; rCAG bind conf: 24; DNA CAG counter: 5.5*

Results for CC1=Nc2ccccc2/C1=C\c1nc(-c2ccccc2)oc1O ?
HGIII-sPLA2 inh: -13; MsrA inhibitor: 0; bovine MsrA act: -1; rCAG binder: 60*; rCAG bind conf: 37*; DNA CAG counter: 17*

What do the screens show for `CCCN(CCC)S(=O)(=O)c1ccc(C(=O)Nc2ccc(S(=O)(=O)Nc3nnc(CC)s3)cc2)cc1`?
HGIII-sPLA2 inh: -86; MsrA inhibitor: 1; bovine MsrA act: -2; rCAG binder: 80*; rCAG bind conf: 84*; DNA CAG counter: 54*

How did Cc1nc(C)c(-c2csc(Nc3ccc(O)c(C(=O)O)c3)n2)s1 do in these assays?
HGIII-sPLA2 inh: -20; MsrA inhibitor: 0; bovine MsrA act: -4; rCAG binder: 35*; rCAG bind conf: 29; DNA CAG counter: 6.2*

How did COc1ccc(/C=N/Nc2ccc(C(=O)O)cc2)cc1Br do in these assays?
HGIII-sPLA2 inh: -20; MsrA inhibitor: 3; bovine MsrA act: -6; rCAG binder: 12

Results for CCCOc1ccc(C(=O)N/N=C/c2c[nH]c3ccc(Br)cc23)cc1 ?
HGIII-sPLA2 inh: -32; MsrA inhibitor: 2; bovine MsrA act: -9; rCAG binder: 37*; rCAG bind conf: 25; DNA CAG counter: 12*

How did COC(=O)c1ccc(N2NC(=O)/C(=C/c3ccc(-c4ccc(Cl)c(C(=O)O)c4)o3)C2=O)cc1 do in these assays?
HGIII-sPLA2 inh: -7; MsrA inhibitor: -1; bovine MsrA act: -5; rCAG binder: 41*; rCAG bind conf: 69*; DNA CAG counter: 29*

Results for O=C1NC(Cc2ccccc2)c2nc3ccccc3c(=O)n2-c2cc(Cl)ccc21 (stereo not drawn) ?
HGIII-sPLA2 inh: -8; MsrA inhibitor: 1; rCAG binder: 4

How did COc1ccccc1/C=C/C(=O)Nc1ccc(S(=O)(=O)Nc2cc(C)on2)cc1 do in these assays?
HGIII-sPLA2 inh: -32; MsrA inhibitor: 4; bovine MsrA act: -7; rCAG binder: 53*; rCAG bind conf: 48*; DNA CAG counter: 12*

What do the screens show for `COc1ccc2[nH]c(C(=O)O)c(NS(=O)(=O)c3ccc(C)cc3C)c2c1`?
HGIII-sPLA2 inh: -28; MsrA inhibitor: 0; bovine MsrA act: -2; rCAG binder: 49*; rCAG bind conf: 24; DNA CAG counter: 4.9*

What do the screens show for `Cc1cc(NS(=O)(=O)c2ccc(NC(=O)/C=C/c3ccc(Br)cc3)cc2)no1`?
HGIII-sPLA2 inh: -34; MsrA inhibitor: 2; bovine MsrA act: -6; rCAG binder: 68*; rCAG bind conf: 62*; DNA CAG counter: 29*

What do the screens show for `COc1ccc(S(=O)(=O)NCCC(=O)OCC(=O)c2ccc[nH]2)cc1[N+](=O)[O-]`?
HGIII-sPLA2 inh: -14; MsrA inhibitor: 0; bovine MsrA act: -3; rCAG binder: 5

Results for COc1cc2ccccc2cc1C(=O)Nc1ccccc1Cl ?
HGIII-sPLA2 inh: -37; MsrA inhibitor: 0; bovine MsrA act: -2; rCAG binder: 18

Results for CC(OC(=O)C1=Cc2ccccc2OC1)C(=O)NCC1CCCO1 (stereo not drawn) ?
HGIII-sPLA2 inh: -21; MsrA inhibitor: 0; bovine MsrA act: -1; rCAG binder: 71*; rCAG bind conf: 78*; DNA CAG counter: 44*

How did COc1cccc(/C=C2\SC(=S)N(CCCC(=O)Nc3ccc(C(=O)O)cc3)C2=O)c1 do in these assays?
HGIII-sPLA2 inh: -5; MsrA inhibitor: 0; bovine MsrA act: -3; rCAG binder: 69*; rCAG bind conf: 61*; DNA CAG counter: 22*

What do the screens show for `COCC(C)N1CCC(Oc2ccc(C(=O)NCc3ccccn3)cc2)CC1` (stereo not drawn)?
HGIII-sPLA2 inh: 8; MsrA inhibitor: -1; bovine MsrA act: -7; rCAG binder: -10

What do the screens show for `Cc1ccc(/C=C2/SC(=S)N(c3ccc(S(=O)(=O)Nc4nccs4)cc3)C2=O)cc1`?
HGIII-sPLA2 inh: -11; MsrA inhibitor: 1; bovine MsrA act: -12; rCAG binder: 42*; rCAG bind conf: 82*; DNA CAG counter: 49*

How did COc1cccc2sc3cc(NCc4ccc5c(c4)OCO5)ccc3c(=O)c12 do in these assays?
HGIII-sPLA2 inh: -9; MsrA inhibitor: 2; bovine MsrA act: -14; rCAG binder: 6

What do the screens show for `O=C(CSc1nnnn1-c1cccc2ccccc12)N1CCOCC1`?
HGIII-sPLA2 inh: -1; MsrA inhibitor: 1; bovine MsrA act: 1; rCAG binder: 0

What do the screens show for `COc1ccc(NC(=O)CSc2nc(-c3ccco3)nc3cc(=O)[nH]n23)cc1Cl`?
HGIII-sPLA2 inh: -11; MsrA inhibitor: 2; bovine MsrA act: -3; rCAG binder: 54*; rCAG bind conf: 36*; DNA CAG counter: 14*

What do the screens show for `CC1Cc2nc(SCC(N)=O)n(C)c(=O)c2S1` (stereo not drawn)?
HGIII-sPLA2 inh: 17; MsrA inhibitor: 2; bovine MsrA act: 4; rCAG binder: 0
